Hits are enriched below; roughly 12% of the tested compounds scored in any of these assays.
JMJD2A Tudor inh: qHTS Assay for Inhibitors of JMJD2A-Tudor Domain | Potency, µM (doses to about 114 µM), without a hit: at the highest dose activity change, negative = inhibition, usual class: inhibitors | 390,000 tested, 4.4% active | AlphaScreen JMJD2A-Tudor / H3K4me3 peptide binding; note: % is set by controls: 0 for no effect and ±100 for the full control effect; nearly all actives have a fitted effect of over 50% in size
L3MBTL1 inh: qHTS Assay for the Inhibitors of L3MBTL1; AlphaScreen L3MBTL1–H3K9me1 peptide binding; Potency, µM (top dose mostly 57.1 µM), for inactives: at the highest dose activity, negative = inhibition, actives largely listed as inhibitors; 230,000 tested, 0.66% active; AID 485360, 2010; note: % is set by controls: 0 for no effect and ±100 for the full control effect; nearly all actives have a fitted effect of over 60% in size
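Displacement of a biotinylated histone H3(1-15) peptide monomethylated at Lys9 (75 nM) from L3MBTL1 (50 nM) was measured by AlphaScreen after a 30 min room-temperature compound incubation; cefsulodin titration served as intraplate control.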
HP1b chromo inh: HTS for Inhibitors of HP1-beta Chromodomain Interactions with Methylated Histone Tails; AlphaScreen HP1-beta / biotin-H3K9me3 peptide binding; Potency, µM (top dose mostly 114 µM), for the others: top-dose activity change, negative = inhibition, actives largely listed as inhibitors; 390,000 tested, 0.56% active; AID 540317, 2011; note: nearly all actives have a fitted effect of over 70% in size
Target sequence (P83916 whole entry, looked up): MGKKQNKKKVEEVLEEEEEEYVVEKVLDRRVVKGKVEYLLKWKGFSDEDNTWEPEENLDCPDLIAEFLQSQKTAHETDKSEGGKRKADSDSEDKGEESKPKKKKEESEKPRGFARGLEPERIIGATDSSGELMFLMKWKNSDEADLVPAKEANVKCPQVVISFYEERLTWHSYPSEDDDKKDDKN
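Compound inhibition of the preformed complex between 50 nM HP1-beta and 50 nM biotinylated H3K9me3 peptide was read by AlphaScreen. Buffer was PBS pH 7.4 with 0.01% Tween-20. Incubations ran 30 min at room temperature, with 10 ug/mL donor/acceptor beads.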
BAZ2B block: qHTS Assay for Inhibitors of BAZ2B | Bromodomain adjacent to zinc finger domain protein 2B (Homo sapiens), Q9UIF8 | AlphaScreen BAZ2B-H3K14Ac peptide displacement | Potency, µM (titrated, usually from 114 µM), for inactives: at the highest dose activity change, negative = inhibition, most hits filed as inhibitors | 360,000 tested, 4.4% active | AID 504333, 2011; note: % is set by controls: 0 for no effect and ±100 for the full control effect; nearly all actives have a fitted effect of over 60% in size
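In this displacement format the biotinylated H3(5-23) peptide acetylated at Lys14 serves as ligand at 50 nM, with BAZ2B at 50 nM in PBS pH 7.4 containing 0.01% Tween-20. Donor and acceptor beads are 10 ug/mL final.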
Sfp inh: qHTS Assay for Inhibitors of Bacillus subtilis Sfp phosphopantetheinyl transferase (PPTase); Potency, µM, for inactives: largest response in the series, negative = inhibition, usual class: inhibitors; Biochemical Sfp PPTase activity, qHTS; 4'-phosphopantetheinyl transferase ffp (Bacillus subtilis), Q9F4F7; 310,000 tested, 3.5% active;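 note: the enzyme is Sfp with the accession as filed and its product quenches rhodamine fluorescence; 0% = enzyme reaction without inhibitor and -100% = no enzyme wells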
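With Hepes-Na pH 7.6 buffer containing 10 mM MgCl2, Sfp (15 nM) modified BHQ-2-YbbR (12.5 uM) using rhodamine-CoA (5 uM). Two reads 30 minutes apart at 525/598 nm yielded each well's rate.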
G9a inh: qHTS Assay for Inhibitors of Histone Lysine Methyltransferase G9a. Histone-lysine N-methyltransferase EHMT2 (Homo sapiens), Q96KQ7. G9a H3K9 monomethylation, AlphaScreen, 2 h. Potency, µM (top dose mostly 102 µM), for inactives: at the highest dose activity, negative = inhibition, hits mostly inhibitors. 350,000 tested, 8.8% active. AID 504332, 2011; note: % is set by controls: 0 for no effect and ±100 for the full control effect; nearly all actives have a fitted effect of over 75% in size
Target sequence (Q96KQ7 913-1193 limits assumed): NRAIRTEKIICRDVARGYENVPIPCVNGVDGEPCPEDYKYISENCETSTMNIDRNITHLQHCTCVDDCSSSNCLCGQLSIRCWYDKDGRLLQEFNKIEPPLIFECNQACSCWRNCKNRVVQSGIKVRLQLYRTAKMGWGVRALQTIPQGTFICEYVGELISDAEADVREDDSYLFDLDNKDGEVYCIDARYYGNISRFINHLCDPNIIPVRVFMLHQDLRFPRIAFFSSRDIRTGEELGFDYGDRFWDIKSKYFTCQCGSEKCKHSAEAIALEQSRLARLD
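Readings reflect AlphaScreen signal from monomethyl-H3K9 antibody detection. HMT at 20 nM; substrate b-H3K9 500 nM; cofactor SAM 20 uM; 2 h RT reaction; compounds tested as titrations in qHTS with 15 min preincubation.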
An asterisk follows results filed as active; i = inactive; ? = inconclusive; . = not tested or not shown; ! = a repeat was not active; [ ] = dose if it differs, or a comment. Calls come from the whole dose curve; as a rule, active = well fitted curve in the direction sought with a large enough effect; inconclusive = small, poorly fitted or top-dose-only effect, or another doubt; inactive = no such curve, though single readings can be large; an effect the other way counts as inactive or inconclusive. Potency is the fitted concentration of half-maximal effect.

SMILES	JMJD2A Tudor inh	L3MBTL1 inh	HP1b chromo inh	BAZ2B block	Sfp inh	G9a inh
CCCc1cc(=O)oc2c(CN3CCCC3)c(O)ccc12	5%	4%	35%	4%	3%	22%
CC(C)(C)S(=O)N1Cc2cc(CO)ccc2[C@@H]1CCO (stereo partly specified)	10%	.	98%	.	.	.
CN1CCN(c2nc3ccccn3c(=O)c2C=C(C#N)C#N)CC1	-12%	.	6%	5%	10%	-5%[2.33 µM]
Cc1cc(C)n(/N=C/c2cc([N+](=O)[O-])ccc2O)c(=O)c1	?	2%	17%	50µM*	8%	?
CC1CC(C)CN(C(=O)COC(=O)c2cc([N+](=O)[O-])ccc2N2CCOCC2)C1 (stereo unspecified)	-25%	6%	-1%	-11%	.	79µM*
COc1ccc(OC)c(NC(=O)Cc2coc3cc(C)cc(C)c23)c1	-16%	.	7%	-3%	-13%	-1%
O=C(CSc1cccc[n+]1[O-])Nc1ccc([N+](=O)[O-])cc1Cl	-1%	4%	42%	-13%	14%	56µM*
O=C(O)c1cnn2c(C(F)(F)F)cc(-c3ccco3)nc12	20µM*	-6%	20%	-32%	4%	50µM*
COCCn1c(SCc2nc3sc(C(=O)OC)c(C)c3c(=O)[nH]2)nc2ccccc21	-21%	-6%	26%	-13%	2%	?
O=C(Cc1ccc(Cl)cc1)NNS(=O)(=O)c1ccc([N+](=O)[O-])cc1	-16%	-5%	18%	7%	-2%	-10%[59 µM]
O=c1c2ccccc2c(C=Nc2cccc(S(=O)(=O)NCc3ccco3)c2)c(O)n1-c1ccc(Cl)cn1	-14%[57.1 µM]	6%	-11%	27%	-3%	28µM*
O=C(CCn1cncn1)N1CCN(S(=O)(=O)c2ccc(Cl)cc2)CC1	-7%	.	18%	12%	-2%	5%[59 µM]
COc1ccc(N=c2ssnc2Cl)cc1	-17%[11.4 µM]	-1%	?	45µM*	8.9µM*	1.3µM*
CSc1cccc(NC(=O)C2C3C=CC4(O3)C2C(=O)N(CCCN2CCOCC2)C4C(=O)NC2CCCCC2)c1 (stereo unspecified)	-17%	.	-9%	-21%	-5%	45µM*
O=C(/C(=C/O)N=Nc1cccc(C(F)(F)F)c1)c1ccccc1	45µM*	?	?	25µM*	-3%	45µM*
CCn1c(SCC(=O)NCc2ccc3c(c2)OCO3)nnc1-c1ccncc1	-12%	2%	30%	-12%	7%	-50%
Cc1cc(N=Cc2c(O)ccc3cc(Br)ccc23)no1	1.8µM*	-2%	?	10%	7%	1.4µM*
O=C(NNc1ccccc1)C(=O)NNS(=O)(=O)c1ccc([N+](=O)[O-])cc1	3.2µM*	8%	11%	-27%	14%	6.3µM*
COc1ccccc1C(=O)NCC1(N2CCN(C)CC2)CCCCC1	4%	.	54%	2%	.	8%[59 µM]
CC(=O)NC(CCS(C)(=O)=O)C(=O)Nc1cccc(C(C)=O)c1 (stereo unspecified)	4%	0%	23%	8%	14%	25µM*
COc1ccc(OC)c(N)c1	?	-18%	?	50µM*	-25%	32µM*
COc1ccc(Cl)cc1NC(=O)CSc1nnc2[nH]c(=O)cc(-c3ccccc3)n12	-10%	.	43%	0%	.	33%[59 µM]
CC(=O)c1cc(CCC(=O)NC2CCCCCC2)oc1C	-8%	.	6%	-14%	0%	-15%
O=C(O)CSc1c2c(nc3cc(C(=O)NCCN4CCOCC4)ccc13)CCC2	-12%	-18%	4%	?	89µM*	?
Fc1ccc(SCCc2ccncc2)cc1	-6%	2%	29%	22µM*!	0%	50µM*!
SMILES	JMJD2A Tudor inh	L3MBTL1 inh	HP1b chromo inh	BAZ2B block	Sfp inh	G9a inh
COc1ccc(N2CCN(c3ncnc4scc(-c5ccccc5)c34)CC2)cc1	25µM*	.	?	14µM*	-6%	7.9µM*
O=C(N/N=C/c1cc2c(c([N+](=O)[O-])c1)OCO2)c1ccncc1	-10%	-17%	45%	1%	-16%	.
O=C(O)c1ccc(S(=O)(=O)c2ccc([N+](=O)[O-])cc2[N+](=O)[O-])cc1	-19%	.	67%	-15%	79µM*	25µM*
CNNC(=S)Nc1cccc(C(F)(F)F)c1	-3%	4%	51%	-28%	-5%	-32%
COc1cnc(SC(C)C)[nH]c1=O	-20%	10%	31%	0%	-17%	.
COc1ccccc1CNc1nc(=S)[nH]c2cc(OC)c(OC)cc12	-32%	.	37%	-10%	-7%	79µM*
Cc1nc(N2CCOCC2)c2nc(-c3ccccc3)n(CCN3CCOCC3)c2n1	.	.	.	.	14%	.
C#CCOCCOCCOCCNc1nc(N2CCN(C(=O)Cn3cc(CCO)nn3)CC2)nc(N2CCN(C(=O)[C@H]([C@@H](C)CC)n3cc(CCCN=C(N)N)nn3)CC2)n1	-14%	.	33%	.	.	.
COc1ccc2sc(N(Cc3cccnc3)C(=O)C3CCCCC3)nc2c1	-7%	.	39%	-19%	.	3%[59 µM]
CCOC(=O)C1CCN(Cc2cc(C(C)C)c(O)c(C(C)C)c2)CC1	-13%	2%	20%	-22%	16%	-37%
CCC(C)NC(=S)N1CCN(Cc2ccc3c(c2)OCO3)CC1 (stereo unspecified)	-7%[11.4 µM]	-2%	-11%	50µM*	-8%	25µM*
Cc1cnc(C(=O)N2CCCC(N3CCN(c4cccc(C(F)(F)F)c4)CC3)C2)cn1 (stereo unspecified)	-23%	.	25%	-14%	17%	-69%
O=C(NCc1ccccc1Cl)c1ccc2c(c1)nnn2C1CCCC1	3%	.	36%	1%	.	-9%[59 µM]
O=C(COC(=O)c1ccccc1NCCO)Nc1cc(C(F)(F)F)ccc1N1CCOCC1	27%	.	62%	17%	0%	?
COCC(=O)n1nc(-c2ccccc2)nc1NCc1ccc(N(C)C)cc1	35µM*	-15%	50µM*	32µM*	5%	-4%[12.7 µM]

Screening data: PubChem, National Center for Advancing Translational Sciences (NCATS)
